Screening data: PubChem, several laboratories
An excerpt weighted towards active compounds, which were near 6.6% of everything screened.
Gli-Sufu block = Gli-Sufu pathway antagonists, primary screen, luciferase luminescence, Sufu-KO-LIGHT cells, uHTS | Sufu-KO-LIGHT fibroblasts, Gli luciferase reporter luminescence | inhibition, % at 5 µM | 340,000 tested, 0.74% active;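 active means inhibition above about 55%, limit read from the data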
CSC inhib = cancer stem cell viability inhibitors, primary screen, luminescence | cancer stem cell-like cells viability | inhibition, % at 7.5 µM | 300,000 tested, 1.1% active; in the data active means inhibition above about 75%; tested in HMLE shEcad cells
Beta apoptosis = inhibitors of cytokine-induced beta cell apoptosis, primary screen, luminescence; INS-1E cytokine-induced death, ATP luminescence, 48 h; percent of positive-control rescue, neutral wells zero; protection from apoptosis, % (concentration not given with the values); 300,000 tested, 0.8% active; AID 435005, 2010;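 active means Every replicate reaches about 75%, or at least half do and their mean reaches it too, limit read from the data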;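 further: higher means more ATP so stronger rescue from cytokine killing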
MPTP inh = mitochondrial permeability transition pore inhibitors, primary screen, biochemical, isolated mouse mitochondria, absorbance; Ca2+ swelling absorbance, 30 min; inhibition, % at 10 µM; 360,000 tested, 1.4% active; AID 602449, 2012;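 active means inhibition of 50% or more, scaled per plate between neutral and stimulator controls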
GRIN3A LBD mod = binders of NR3A ligand-binding domain, primary screen, biophysical, differential scanning fluorimetry, uHTS | Glutamate receptor ionotropic, NMDA 3A (GRIN3A) ligand-binding domain | NR3A LBD differential scanning fluorimetry, Tm shift; 0% = protein alone, 100% = glycine-bound protein | Tm shift relative to glycine control, % at 25 µM | 340,000 tested, 2.5% active | AID 1259313, 2017;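 active means melting temperature shift of at least 10% of the positive control shift, at one fixed dose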
Mdm2 MdmX PPI = inhibitors of human Mdm2-MdmX association, primary screen, cell-based, luminescence, split luciferase, SaOS-2, uHTS; Protein Mdm4 (Homo sapiens) + E3 ubiquitin-protein ligase Mdm2 (Homo sapiens), …; SaOS-2 split-luciferase Mdm2/MdmX complementation; inhibition, % at 8 µM; 330,000 tested, 3% active;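 active means inhibition of at least 50% at 8 µM in the primary screen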
Target sequence (O15151 whole entry, looked up): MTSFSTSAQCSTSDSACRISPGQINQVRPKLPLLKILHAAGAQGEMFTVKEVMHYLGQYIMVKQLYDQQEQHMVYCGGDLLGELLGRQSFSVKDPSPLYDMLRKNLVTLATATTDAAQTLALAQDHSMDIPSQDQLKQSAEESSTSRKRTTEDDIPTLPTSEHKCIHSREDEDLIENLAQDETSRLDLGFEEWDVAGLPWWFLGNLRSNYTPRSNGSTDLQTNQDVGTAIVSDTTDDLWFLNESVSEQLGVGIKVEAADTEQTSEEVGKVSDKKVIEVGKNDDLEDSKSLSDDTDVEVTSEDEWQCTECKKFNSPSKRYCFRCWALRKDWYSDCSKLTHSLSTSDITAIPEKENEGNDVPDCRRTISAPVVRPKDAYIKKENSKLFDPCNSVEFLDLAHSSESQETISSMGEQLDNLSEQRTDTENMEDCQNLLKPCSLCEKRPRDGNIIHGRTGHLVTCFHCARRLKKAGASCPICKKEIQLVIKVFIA
Target sequence (Q00987 whole entry, looked up): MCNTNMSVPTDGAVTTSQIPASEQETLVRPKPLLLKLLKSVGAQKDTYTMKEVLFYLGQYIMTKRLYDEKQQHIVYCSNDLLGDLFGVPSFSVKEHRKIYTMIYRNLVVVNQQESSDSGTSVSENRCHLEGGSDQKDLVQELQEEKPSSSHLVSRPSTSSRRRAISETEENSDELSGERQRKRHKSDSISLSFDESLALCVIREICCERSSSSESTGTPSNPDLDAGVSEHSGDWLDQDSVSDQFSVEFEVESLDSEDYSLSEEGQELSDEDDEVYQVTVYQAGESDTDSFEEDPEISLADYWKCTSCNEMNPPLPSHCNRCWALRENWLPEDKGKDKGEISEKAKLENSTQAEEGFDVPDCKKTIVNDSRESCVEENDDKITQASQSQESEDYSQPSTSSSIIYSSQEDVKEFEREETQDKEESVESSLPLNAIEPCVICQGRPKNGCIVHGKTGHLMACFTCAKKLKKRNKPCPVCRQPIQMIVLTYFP
MPTP counter = fluorescence retest of MPTP screen hits in isolated mitochondria, single concentration; shares compounds with MPTP inh; membrane potential, Rhodamine 123 fluorescence; inhibition, % at 10 µM; 5,000 tested, 78% active; in the data active means inhibition above about 22%
MPTP abs DR = mitochondrial permeability transition pore inhibitors, dose response, biochemical, absorbance, uHTS hits | shares compounds with MPTP inh | IC50, µM | 780 tested, 58% active | isolated mitochondria swelling; in the data active means IC50 below about 20 µM
MPTP cs DR = fluorescent counter-screen in isolated mitochondria, dose response, counter-screen for MPTP inhibitor project, biochemical, fluorescence, uHTS hits | shares compounds with MPTP inh | isolated mitochondria counterscreen, fluorescence read-out | IC50, µM | 780 tested, 49% active; in the data active means IC50 below about 80 µM
Each line names hits and unclear results; the compound was inactive in the other large screens (follow-up assays come after a bar, where shown).

O=C(CCc1ccccc1)Nc1ccncc1	none
O=[N+]([O-])c1c(O)c(Cl)cc(Cl)c1Cl (tested in a mixture with another compound)	MPTP inh 78 (no result: CSC inhib, Beta apoptosis, Mdm2 MdmX PPI) | MPTP counter 86
CCN1CCc2c(sc(NC(=O)Nc3ccc(Cl)c(Cl)c3)c2C(N)=O)C1	MPTP inh 55.2, GRIN3A LBD mod 17.6 (no result: Mdm2 MdmX PPI) | MPTP counter 51.3
CCOC(=O)c1sc(NC(=O)c2cccc(S(=O)(=O)N3c4ccccc4CC3C)c2)cc1C (stereo not drawn)	MPTP inh 56, GRIN3A LBD mod 13 | MPTP counter 38
CN1CCN(NC(=O)Nc2cc(Cl)cc(Cl)c2)CC1	MPTP inh 90.4 | MPTP counter 91.4
CC(=O)c1ccc(NC(=O)Nc2ccc(Br)cc2C)cc1	MPTP inh 90 | MPTP counter 97
CC(C)(C)C(=O)NC(c1ccccc1)c1c(O)ccc2ccccc12 (stereo not drawn)	none
O=C1CCCN1CC(O)CS(=O)(=O)Cc1ccc(Cl)cc1 (stereo not drawn)	none
COc1ccc(CNC(=O)c2cc3c(C)nc4ccccc4c3o2)c(OC)c1	Gli-Sufu block 57, MPTP inh 73 | MPTP counter 96
CCn1c(SCC(=O)NC2CCCC2)nnc1-c1ccccn1	none
C=CCc1ccccc1OCC(=O)NNC(=S)NCc1ccccc1	none
Oc1c(Br)cc(Br)cc1/C=N/NC(=S)N[C@H]1CC2C=CC1C2 (stereo partly drawn)	CSC inhib 102, MPTP inh 84, GRIN3A LBD mod 14 | MPTP counter 58
COc1ccc(-c2csc(NCCc3nc4cc(Cl)c(Cl)cc4n3CCCO)n2)cc1	none
O=S(=O)(c1ccc2c(c1)C(O)c1ccccc1CC2)C(F)(F)F (stereo not drawn)	MPTP inh 90 | MPTP counter 92
Cc1onc(-c2c(Cl)cccc2Cl)c1C(=O)N(C)Cc1ccccc1	none
Cc1onc(-c2c(F)cccc2Cl)c1C(=O)Nc1cc(S(=O)(=O)N2CCCCC2)ccc1O	MPTP inh 84.5, GRIN3A LBD mod 16.2 (no result: CSC inhib, Beta apoptosis, Mdm2 MdmX PPI) | MPTP counter 83.7
Fc1cccc(NC(=S)NNc2c3ccccc3nc3ccccc23)c1	MPTP inh 92.1 (no result: CSC inhib, Beta apoptosis, Mdm2 MdmX PPI) | MPTP counter 46.3
CCCn1c(-c2cccs2)nc2c1c(=O)[nH]c(=O)n2Cc1ccccc1	none
COc1ccc(CCN(Cc2cc3cccc(C)c3n3nnnc23)C(=O)c2ccncc2)cc1OC	none (no result: Gli-Sufu block, MPTP inh, GRIN3A LBD mod)
O=C(Cc1cccc2ccccc12)NC(NC(=S)Nc1ccccc1Cl)C(Cl)(Cl)Cl (stereo not drawn)	MPTP inh 79, GRIN3A LBD mod 19 | MPTP counter 70
CC1=NN(c2ccccc2)C(=O)/C1=C\c1ccc(Oc2ccc([N+](=O)[O-])cc2[N+](=O)[O-])cc1	MPTP inh 80 | MPTP counter 70
CC(=O)Nc1ccc(S(=O)(=O)N2CCN(S(=O)(=O)c3ccc(F)c(F)c3F)CC2)cc1	none
O=C(CSc1nc(-c2ccc(Cl)cc2)cs1)Nc1cccc([N+](=O)[O-])c1	MPTP inh 84, GRIN3A LBD mod 27 | MPTP counter 80
CC(C)c1ccc(C(C)NCCS(=O)(=O)c2ccc(Cl)cc2)cc1 (stereo not drawn)	none
S=C(Nc1ccc(Oc2ccccc2)cc1)NC1CCCCC1	MPTP inh 80 | MPTP counter 95
CS(=O)(=O)C1=NSC2=NC(=O)/C(=C\c3cccn3-c3ccc(Cl)cc3)C(=N)N21	MPTP inh 96, GRIN3A LBD mod 19 (no result: Mdm2 MdmX PPI) | MPTP counter 61
N#Cc1cccc(NC(=O)COC(=O)c2cc(S(=O)(=O)Nc3ccccc3Cl)ccc2O)c1	MPTP inh 58, GRIN3A LBD mod 18 | MPTP counter 86
COc1ccc(CNC(=O)COC(=O)c2c(NC(C)=O)sc(C)c2C)cc1OC	none (no result: Gli-Sufu block, CSC inhib, Beta apoptosis, GRIN3A LBD mod, Mdm2 MdmX PPI)
